The values that follow come from PubChem BioAssay.

Test [1] can be described thus: compounds altering viability of human ES cells (AID 493140; call rule not given here;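 further: cells exposed to compounds for four days before counting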). The settings on record: human embryonic stem cell survival screen; stronger effect = higher value.
Test [2] can be described thus: stimulators of insulin release from INS-1E, primary screen, cell-based, 5 mM glucose, NPC library (AID 1117329;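 active means compound raises insulin release from rat beta cells at 5 mM glucose, no numeric limit stated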). The note with it: rat INS-1E insulin secretion, at 10 µM, stronger effect = higher value.
The nature of test [3]: growth inhibition of GSK3B-pretreated HCT116 cells – cell-based, CellTiter-Glo, 0.2 to 20 µM (AID 1117336;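 active means compounds lowering colon cancer cell viability after pretreatment blocking the GSK3B kinase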). The note with it: HCT116 viability after GSK3B inhibitor, at 20 µM, stronger effect = higher value. On the technique in general: ATP-based viability assays read luminescence as a measure of living cells.
A short description of test [4]: inhibition of endothelial tube formation, primary screen, imaging, VEGF stimulated, CD31 staining, tube area, NPC library (AID 1117340;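 active means compound that reduces growth-factor-driven endothelial tube area in a mixed cell culture, no cutoff stated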). The settings on record: VEGF-stimulated ADSC/ECFC co-culture, at 10 µM, stronger effect = higher value.
Test [5] is described as follows: GLP1 release stimulators, primary, NCI-H716, NPC library (AID 1117341;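 active means compound raises GLP1 secretion from the human gut endocrine cells, with no numeric limit stated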). The settings on record: NCI-H716 cells, at 10 µM, stronger effect = higher value.
Test [6] is described as follows: HCT116 colon cancer cell growth inhibition, primary screen, CellTiter-Glo luminescence, NPC library (AID 1117342;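 active means compounds that lower survival of HCT116 colon cancer cells in the luminescence readout, no numeric limit stated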). The settings on record: at 20 µM (top of the series).
Test [7] in a line: reduced SW480 viability measured with CellTiter-Glo, NPC library, primary (AID 1117343;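 active means compounds that lower viability of the colon cancer cells in the luminescence readout, with no numeric limit stated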). The note with it: CellTiter-Glo luminescence; at 20 µM (top of the series) unless noted.
Test [8] in a line: NPC library primary testing for decreased DLD-1 cell viability via CellTiter-Glo (AID 1117346;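 active means compounds that lower survival of DLD-1 colon cancer cells in the luminescence readout, no cutoff given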). The note with it: DLD-1 viability, CellTiter-Glo luminescence; at 20 µM (top of the series).
In test [9] the target is 6-phosphogluconate dehydrogenase, decarboxylating (Homo sapiens) (UniProt P52209). The test can be described thus: inhibition of human phosphogluconate dehydrogenase – biochemical, recombinant enzyme, NADPH absorbance, primary screen (AID 1159550;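 active means at least 20% inhibition of 6-phosphogluconate dehydrogenase activity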). The settings on record: recombinant 6PGD, NADPH absorbance 341 nm; at 10 µM; stronger effect = higher value.
6-phosphogluconate dehydrogenase, decarboxylating (Homo sapiens), sequence (P52209 whole entry, looked up): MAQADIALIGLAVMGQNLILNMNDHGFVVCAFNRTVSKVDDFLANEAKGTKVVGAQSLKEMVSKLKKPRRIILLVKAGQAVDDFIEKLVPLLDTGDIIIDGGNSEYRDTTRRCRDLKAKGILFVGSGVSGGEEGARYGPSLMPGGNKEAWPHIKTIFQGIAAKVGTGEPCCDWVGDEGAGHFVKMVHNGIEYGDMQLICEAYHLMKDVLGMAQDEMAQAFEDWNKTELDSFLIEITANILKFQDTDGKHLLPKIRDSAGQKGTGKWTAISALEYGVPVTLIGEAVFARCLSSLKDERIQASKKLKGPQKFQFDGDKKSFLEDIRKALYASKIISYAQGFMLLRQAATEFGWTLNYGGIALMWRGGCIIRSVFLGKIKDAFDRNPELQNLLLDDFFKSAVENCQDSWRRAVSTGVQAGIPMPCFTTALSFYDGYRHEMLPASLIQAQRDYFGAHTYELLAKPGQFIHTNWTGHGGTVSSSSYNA
Test [10] can be described thus: modulation of C. elegans fzo-1 (AID 1259413; call rule not given here;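 further: fzo-1 mutant C. elegans worms in liquid wells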). The settings on record: C. elegans fzo-1 modulator screen, mean read-out; stronger effect = higher value.
Test [11] in a line: EMT-state selective cytotoxicity in co-culture – imaging, PC-3E GFP, TEM4-18 mCherry, primary screen (AID 1345086;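 active means compounds killing one labelled cell type while sparing the other, by normalised counts and ratio limits, not self-fluorescent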;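 on all read-outs here: cells exposed to compound for 72 h before imaging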;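 on red/green cell ratio (normalised): normalised mesenchymal count divided by normalised epithelial count so high means epithelial killing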). The settings on record: PC-3E GFP / TEM4-18 mCherry co-culture, imaging cell counts, at 1 µM; for red/green cell ratio (normalised): actives lie on both sides, counts scaled to control wells, 1 = unselective.
Test [12] is described as follows: MELAS cybrid and Rieske KO viability enhancers – cell-based, MELAS cybrids, Rieske KO mouse fibroblasts, CellTiter-Glo, primary screen (AID 1508586).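 Further: z relative to plate mean and SD of compound and empty wells.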 The settings on record: low glucose.
For test [13], the target named is NAD(+) hydrolase SARM1 (Homo sapiens) (UniProt Q6SZW1). The test can be described thus: blocking NAD cleavage by SARM1 SAM-TIR – cell lysate, NAD-Glo luminescence (AID 1508614;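 active means compound whose remaining NAD level is above about 45 nM, limit read from the data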). The settings on record: SAM-TIR HEK293T lysate NADase, at 1 µM, stronger effect = higher value.
NAD(+) hydrolase SARM1 (Homo sapiens), sequence (Q6SZW1 whole entry, looked up, the tested form may be a part): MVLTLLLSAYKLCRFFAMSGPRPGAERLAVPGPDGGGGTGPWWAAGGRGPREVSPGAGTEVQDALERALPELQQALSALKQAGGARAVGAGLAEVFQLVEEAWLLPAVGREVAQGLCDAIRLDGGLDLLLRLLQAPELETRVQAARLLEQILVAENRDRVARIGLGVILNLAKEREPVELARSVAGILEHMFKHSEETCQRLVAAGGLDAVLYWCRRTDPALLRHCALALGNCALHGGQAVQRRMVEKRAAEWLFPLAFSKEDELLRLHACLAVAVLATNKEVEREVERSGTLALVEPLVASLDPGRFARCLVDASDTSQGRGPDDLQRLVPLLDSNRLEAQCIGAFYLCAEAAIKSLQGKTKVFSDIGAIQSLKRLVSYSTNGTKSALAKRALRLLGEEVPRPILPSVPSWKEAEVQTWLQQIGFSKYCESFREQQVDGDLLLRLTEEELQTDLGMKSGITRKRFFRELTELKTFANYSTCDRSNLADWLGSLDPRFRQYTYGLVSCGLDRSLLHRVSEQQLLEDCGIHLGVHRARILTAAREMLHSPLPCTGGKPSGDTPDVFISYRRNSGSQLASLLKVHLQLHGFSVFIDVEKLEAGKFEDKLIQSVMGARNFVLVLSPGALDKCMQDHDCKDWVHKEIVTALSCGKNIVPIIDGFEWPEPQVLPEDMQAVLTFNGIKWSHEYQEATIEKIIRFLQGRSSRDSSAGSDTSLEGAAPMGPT
Test [14] concerns the target Mitogen-activated protein kinase 7 (Homo sapiens) (UniProt Q13164). The test can be described thus: Gal4-ERK5 driven luciferase induction – cell-based, HTS, primary screen (AID 1508626;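 active means luciferase signal above three times the same-plate solvent-only control wells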;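 further: luciferase driven by Gal4-ERK5 fusion binding five Gal4 sites before minimal TATA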). The settings on record: HeLa Gal4-ERK5 transactivation, 18 h, at 5 µM, stronger effect = higher value.
A short description of test [15]: galactose survival enhancers in mitochondrial complex I cybrids – cell-based, galactose medium, ATP luminescence, primary screen (AID 1645843;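 active means z-score of at least 1.8 in each of two replicates, scored against plate mean and spread of sample wells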;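 further: positive z means more ATP and so rescue of galactose-driven cybrid death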). The settings on record: complex I mutant cybrid cells, 72 h, stronger effect = higher value.
Test [16] in a line: Wnt pathway potentiators raising nuclear beta-catenin – imaging, WNT3A-conditioned medium, mouse C2C12, NPC library, primary screen (AID 1117326; in the data active means nuclear beta-catenin stimulation mostly above about 4.2%, no sharp cut-off; inactive means mostly below about 10%). The settings on record: stronger effect = higher value.
Setting [17] is: measured here: epithelial PC-3E GFP cell survival.
The mark [18] stands for this setting: measured here: mesenchymal TEM4-18 mCherry cell survival.
Setting [19] is: MELAS cybrid survival, CellTiter-Glo 48 h, stronger effect = higher value.
Setting [20] is: Rieske KO mouse fibroblast survival, CellTiter-Glo 72 h.

“And” between values parts separate entries of the source, which are not always exact repeats. Equal values may be shown once. The source made the active and inactive calls.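 How the source made its calls, unless noted: active means mean z-score across replicates of 1.96 or higher in either the MELAS or the Rieske mutant cell line; inactive means the rest.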

For orientation: inhibition means the relative decrease from the control value, in per cent.

Mitogen-activated protein kinase 7 (Homo sapiens), sequence (Q13164 whole entry, looked up, the tested form may be a part): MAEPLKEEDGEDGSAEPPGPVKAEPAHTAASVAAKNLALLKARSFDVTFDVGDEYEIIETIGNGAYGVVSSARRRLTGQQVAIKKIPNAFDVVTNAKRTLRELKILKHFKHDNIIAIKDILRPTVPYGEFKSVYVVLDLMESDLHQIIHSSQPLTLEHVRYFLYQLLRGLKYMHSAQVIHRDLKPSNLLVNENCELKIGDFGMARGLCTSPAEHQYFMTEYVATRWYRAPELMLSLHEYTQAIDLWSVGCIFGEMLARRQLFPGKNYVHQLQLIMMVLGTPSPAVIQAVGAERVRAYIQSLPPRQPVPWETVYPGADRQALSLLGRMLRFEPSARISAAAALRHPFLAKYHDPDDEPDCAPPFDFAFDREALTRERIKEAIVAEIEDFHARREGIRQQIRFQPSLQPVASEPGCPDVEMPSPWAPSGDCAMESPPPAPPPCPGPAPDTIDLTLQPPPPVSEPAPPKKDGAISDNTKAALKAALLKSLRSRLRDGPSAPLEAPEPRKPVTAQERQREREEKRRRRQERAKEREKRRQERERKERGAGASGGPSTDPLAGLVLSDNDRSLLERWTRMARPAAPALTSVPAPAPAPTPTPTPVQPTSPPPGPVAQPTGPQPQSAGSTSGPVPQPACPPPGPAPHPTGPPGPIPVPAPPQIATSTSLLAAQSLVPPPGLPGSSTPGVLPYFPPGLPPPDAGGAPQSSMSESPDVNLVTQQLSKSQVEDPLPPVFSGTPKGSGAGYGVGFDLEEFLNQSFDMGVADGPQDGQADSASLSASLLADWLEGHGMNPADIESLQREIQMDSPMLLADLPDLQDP

`CC(C(=O)O)c1cccc(C(=O)c2ccccc2)c1` (centres undefined): the survival in test [1] was 15.6 (inactive). In [2], the insulin secretion stimulation was 1.7% (inactive). In addition, the viability decrease in test [3] was 9.9% (inactive). The tube area decrease in test [4] is -21.2% (inactive). Moreover, in [5], the GLP1 secretion stimulation is 1.2% (inactive). In addition, the inhibition of viability in [6] was 1.73% (inactive). The viability decrease (inhibition) in [7] was 1.9% (inactive); in test [8], -13.8% (inactive). Also, the inhibition in test [9] was -9.9% (inactive). For the same compound, the mean signal in test [10] was 232 (inactive). Further, the red/green cell ratio (normalised) in test [11] is 1.06 (inactive). The normalised cell number worked out at 1.07 in test [11] (setting [17]) and 1.13 in test [11] (setting [18]). For the same compound, the z-score is -0.241 (inactive) and 0.309 (inactive) and -0.387 (inactive) in test [12] (setting [19]); 0.963 and -0.169 and -0.868 in [12] (setting [20]); 0.45 (inactive) and 0.27 (inactive) and 0.89 (inactive) in [15]. In addition, in test [13], the remaining NAD is 10 nM (inactive). In addition, in test [14], the luciferase signal is 60 AU (inactive).

On to `O=C(O)C1CCC1`, for which the nuclear beta-catenin stimulation was -0.9% (inactive) in [16] (at 10 µM) and 6.2% in [16] (stimulation, at 2 µM). Moreover, in test [3], the viability decrease was -0.7% (inactive). In addition, the inhibition of viability in [6] was 13.6% (inactive). For the same compound, the results for the viability decrease (inhibition) in test [7] and in [8] were 1.4% (inactive) and 6.3% (inactive), respectively.

For `CC(C)OC(=O)C(C)(C)Oc1ccc(C(=O)c2ccc(Cl)cc2)cc1`, in [1], the survival is 16.9 (inactive). For the same compound, the nuclear beta-catenin stimulation in test [16] (at 10 µM) is 1.9% (inactive); in test [16] (stimulation, at 2 µM), 6.9%. Moreover, in test [3], the viability decrease is 81.1% (active). Besides, the inhibition of viability in [6] was 81.4% (active). Moreover, the viability decrease (inhibition) is 75.1% (active) in test [7] and 57.5% (active) in test [8]. Besides, in test [9], the inhibition is 13.2% (inactive). The mean signal in test [10] was 232 (inactive). In [11], the red/green cell ratio (normalised) was 1.01 (inactive). Further, the normalised cell number in [11] (setting [17]) and in test [11] (setting [18]) was 1 each time. The z-score in test [12] (setting [19]) is 0.204 (inactive) and 1.22 (inactive) and 0.396 (inactive); in test [12] (setting [20]), 0.718 and 0.00922 and -0.202; in [15], -1 (inactive) and -1.21 (inactive) and -1.85 (inactive). Further, in [13], the remaining NAD was 10 nM (inactive). In addition, in [14], the luciferase signal was 56 AU (inactive).

Regarding `CN(C)C(=O)C(CCN1CCC(O)(c2ccc(Cl)cc2)CC1)(c1ccccc1)c1ccccc1`, the survival in test [1] is 9 (inactive). Besides, the insulin secretion stimulation in test [2] is 1.9% (inactive). Further, in test [3], the viability decrease was 64.9% (active). In addition, the tube area decrease in [4] is 11.7% (inactive). Besides, the GLP1 secretion stimulation in test [5] was 2.9% (inactive). Moreover, the inhibition of viability in test [6] is 90.6% (active). Also, the viability decrease (inhibition) was 99.6% (active) in test [7] and 88.2% (active) in [8]. In addition, the inhibition in test [9] is 1.17% (inactive). Also, the mean signal in [10] was 201 (inactive). Also, the red/green cell ratio (normalised) in test [11] was 1.02 (inactive). Further, the normalised cell number in test [11] (setting [17]) was found to be 1.3; in test [11] (setting [18]), 1.33. In addition, the z-score in test [12] (setting [19]) is -0.364 (inactive) and -0.238 (inactive) and 0.591 (inactive); in [12] (setting [20]), -1.34 and 0.463 and -0.456. Further, the remaining NAD in [13] was 10 nM (inactive). The luciferase signal in test [14] was 40 AU (inactive).

`N=c1nc(N2CCCCC2)cc(N)n1O`: the survival in test [1] was 23.2 (inactive). The nuclear beta-catenin stimulation in test [16] (at 10 µM) was 0.1% (inactive); in test [16] (stimulation, at 2 µM) it was 8.6%. The viability decrease in test [3] was 3.1% (inactive). In addition, in test [6], the inhibition of viability is 10.8% (inactive). Further, the viability decrease (inhibition) in test [7] was -3.9% (inactive); in [8], 7.1% (inactive). In addition, the inhibition in test [9] was 0.805% (inactive). Further, the mean signal in test [10] is 252 (inactive). Besides, the red/green cell ratio (normalised) in [11] was 1.27 (inactive). Besides, the figures for the normalised cell number in [11] (setting [17]) and in test [11] (setting [18]) were 1.08 and 1.37, respectively. Moreover, the z-score is -0.417 (inactive) and -0.443 (inactive) in test [12] (setting [19]); 0.0783 and -0.248 in test [12] (setting [20]). For the same compound, the remaining NAD in [13] is 10 nM (inactive). In test [14], the luciferase signal is 44 AU (inactive).
